In the library only some 4.3% were active in any assay of this set; here they are far more common.
HSF-1 act: increases HSF-1 driven luciferase reporter signal; NIH3T3-HGL HSF-1 luciferase reporter, MG132, 8 h; 100% = twice DMSO control signal; activation, % at 9 µM; 300,000 compounds, 1.7% hits; AID 504408;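 active = mean replicate activation of at least 50% with a set share of replicates each reaching 50%; inconclusive = only one of those two conditions met; inactive = mean below 50% and too few replicates reaching it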;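 also: 0% = median of the neutral control wells and 100% = twice that signal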
HSF1 inh: HSF1 inhibition. NIH3T3-HGL HSE-luciferase, MG132-induced, luminescence 8 h; active compounds read low. activity change, negative = inhibition, % at 7.5 µM (by protocol). 300,000 compounds, 0.77% hits;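 active = more than half of replicate wells show activity change below -50%, luminescence cut by over half; inconclusive = some wells, but at most half, below -50%; inactive = no replicate well below -50%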;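 also: luciferase reports HSF-1 transcriptional activity via heat shock element; 0% = median of DMSO wells and -100% = zero luminescence signal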
esBAF inh: blocks esBAF chromatin remodeling in mouse ES cells; AID 602393; 350,000 compounds, 2% hits; Bmi1-luciferase knock-in reporter, 24 h; 100% = twice the neutral-well signal; reporter increase, % at 12.5 µM; in the data active = activation above about 40%; inconclusive = no clear call, values can overlap the other calls;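 also: 0% = median of the plate's neutral control wells and 100% = double that signal; a rise in the Bmi1 reporter signal indicates esBAF inhibition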
Wnt bcat act: activators of Wnt/beta-catenin signaling | AID 743398 | Wnt/beta-catenin reporter cell assay, activator, plate reader | activation, % at 9.35 µM | 300,000 compounds, 1.2% hits; in the data active = activation above about 30%, passing the limit was not always enough; inconclusive = no clear call, values can overlap the other calls;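 also: 0% = neutral control wells and 100% = positive control wells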
MITF TRPM1 HTS: MITF TRPM1 promoter activation in melanoma cells. SK-MEL-5 TRPM1-promoter luciferase, 24 h; % of positive control, neutral wells = 0. activation, % at 12.5 µM. 300,000 compounds, 0.75% hits;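 active = mean activation of at least 80% with every replicate also reaching 80%; inconclusive = mean reaches 80% but some replicate falls short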;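 also: 0% = neutral control wells and 100% = parthenolide positive control wells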
SMARCA2 act: activators of SMARCA2 function | MG213 cells, MMTV-luciferase reporter, dexamethasone, overnight | activation, % at 9.1 µM | 370,000 compounds, 1% hits | AID 652017; in the data active = activation above about 7.8%;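 also: 0% = vehicle wells and 100% = reference activator wells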
* marks the source's active call; other numbers are inactive results; ? = inconclusive; / = not tested or not shown.

SMILES	HSF-1 act	HSF1 inh	esBAF inh	Wnt bcat act	MITF TRPM1 HTS	SMARCA2 act
Cc1noc(C)c1NC(=O)N(C)C[C@@H]1Oc2c(NC(=O)C3CC3)cccc2C(=O)N([C@H](C)CO)C[C@@H]1C	/	/	-2	/	/	/
CC(C)c1ccc(OCc2nc(-c3ccccn3)no2)c(Br)c1	40	9	25	76*	79	1
CCOC(=O)Cc1csc(NC(=O)c2sc3nc4ccc(CC)cc4cc3c2N)n1	-64	-54*	7	-8	17	2
C[C@@H]1CN([C@@H](C)CO)C(=O)Cc2cc(NC(=O)C3CCCCC3)ccc2O[C@H]1CN(C)S(=O)(=O)c1cccs1	/	/	5	/	/	/
Cc1ccc(NC(=O)CN(C)C(=O)Cn2ncc(Cl)c(Cl)c2=O)cc1	52*	29	/	/	-91	-12
CCC(=O)Oc1ccc(-c2cnc3ccccc3n2)cc1	46	13	30	28	50	4
O=C(Nc1ccc(F)cc1)N1CCCCCC1	7	5	9	2	28	1
Cc1ccc2c(C)c(C(=O)Nc3cccnc3)oc2c1	19	24	27	/	46	7
O=C(Nc1ccccc1)Nc1ccc2nnsc2c1	48	30	73*	24	?	2
Cc1ccc(C(=O)Nc2cccnc2)cc1Cl	-1	10	55*	7	/	2
c1ccc(-c2csc(N3CCOCC3)n2)cc1	8	10	60*	39*	81*	3
COc1ccc(-c2cnc(C(O)c3ccc(-c4ccccc4)cc3)[nH]2)cc1 (stereo not given)	/	/	-3	-2	/	1
Cc1nc(Nc2nc(CSc3ccc(Cl)cc3)cc(=O)[nH]2)nc2ccccc12	61*	17	/	-1	-5	-3
CC(C)(C)NC(=O)c1cccc(NC(=O)c2ccc3c(c2)C(=O)N(C(C)(C)C)C3=O)c1	-28	-11	-6	-1	7	1
O=C1CC(N2CCCCC2)C(=O)N1c1ccccc1 (stereo not given)	-62	-53*	-7	/	3	3
COc1cc(OC)c(C(=O)C=Cc2ccc(OC)c(OC)c2)c(OC)c1	/	/	-1	-3	-22	-2
CCCC(=O)c1ccc(N2CCN(S(=O)(=O)c3ccccc3)CC2)c(F)c1	-7	-4	8	/	9	-3
O=C(NCC(=O)N1CCC(Cc2ccccc2)CC1)c1ccccc1F	/	/	53*	45*	/	3
O=C(NN=C1CCCC1)c1n[nH]c2c1CCC2	-8	-9	/	2	21	-1
O=C(C[C@@H]1C[C@@H]2c3cc(NC(=O)Cc4ccncc4)ccc3O[C@@H]2[C@@H](CO)O1)NCc1ccccc1	/	/	4	/	/	/
COc1cc(/C=N/Nc2snc(SC)c2C#N)cc(OC)c1OC	5	9	0	-1	-8	-4
O=C(CCc1nnc(-c2ccccc2)o1)NC1CCCCC1	20	11	48*	8	?	-2
C=CCN(C(=O)CCc1ccccc1OC)c1nc(-c2ccc(S(C)(=O)=O)cc2)cs1	58*	15	6	9	16	-5
CCOC(=O)c1ccc(NCc2nc3ccccc3[nH]2)cc1	-10	-3	50*	?	57	1
CCC1COCCS(=O)(=O)N1Cc1ccccc1F (stereo not given)	-10	-2	-1	0	5	0
SMILES	HSF-1 act	HSF1 inh	esBAF inh	Wnt bcat act	MITF TRPM1 HTS	SMARCA2 act
O=c1cc(CN2CCOCC2)c2ccccc2o1	/	/	0	-4	/	-4
Cc1nc2cc(NC(=O)Nc3cccc([N+](=O)[O-])c3)ccc2n1C	54*	27	-2	-1	/	5
Cc1noc(C)c1NC(=O)N[C@H]1C=C[C@H](CC(=O)NCCCN(C)C)O[C@H]1CO	/	/	-2	/	/	/
O=C(/C=C/c1ccc(Cl)cc1)NC(=S)Nc1ccc(C(=O)O)cc1	14	5	1	-2	13	2
O=C(/C=C/c1ccccc1)Nc1cccc(C(=O)NCCCCc2ccccc2)c1	/	/	43*	5	6	-3
CC1CCN(C(=O)/C=C/c2ccc(C(C)(C)C)cc2)CC1	25	2	/	5	27	5
CSc1nc2ccc(NS(=O)(=O)c3ccc(CNC(C)=O)cc3)cc2s1	/	/	-1	-2	-11	0
CC(C)c1cn(CC[C@H]2CC[C@H](NS(=O)(=O)Cc3ccccc3)[C@@H](CO)O2)nn1	/	/	-3	/	/	/
Cc1ccc(NC(=O)c2cc3c(=O)oc4ccccc4c3s2)nc1	97*	54	/	/	5	-2
Cc1sc(NC(=O)c2ccc(F)cc2)c(CN2CCCCCC2)c1C	56*	39	0	9	5	4
O=C(C[C@H]1C[C@@H]2c3cc(NC(=O)Cc4ccncc4)ccc3O[C@@H]2[C@H](CO)O1)NCCN1CCCCC1	/	/	3	/	/	/
COc1cccc(OCc2cc(C(=O)N3CCN(c4ccccc4OC)CC3)no2)c1	29	20	77*	37*	83*	4
CN(C)C(=O)c1ccc(-c2ccc3c(c2)[C@H]2[C@H](CCN2C(=O)C2CC2)[C@@H](CO)N3C)cc1	/	/	-4	/	/	/
CCC(C)N1C(=O)S/C(=C/c2ccc(N3CCOCC3)cc2C)C1=O (stereo not given)	-3	-8	/	1	91*	1
CSc1nc2ccc(NS(=O)(=O)c3ccc([N+](=O)[O-])cc3)cc2s1	-91	-89*	/	0	/	-5
COc1ccc(-c2nc(C3CCCCC3)no2)cc1OC	81*	36	60*	-2	106*	4
CCOc1ccc(N(CC(=O)Nc2cc(C)cc(C)c2)S(C)(=O)=O)cc1	20	-1	?	16	43	-2
O=C(CCc1nnc(CCCc2ccccc2)o1)NC(C1CC1)C1CC1	65*	35	/	29	73	6
CN(C)C(=O)c1cccc(-c2ccc3c(c2)[C@@H]2[C@@H](CCN2S(=O)(=O)c2ccccc2)[C@@H](CO)N3)c1	/	/	2	/	/	/
NC(=O)C1=C[C@H](C2CCCCC2)C[C@H](OCc2ccc(CO)cc2)O1	-42	-24	73*	?	107*	4
Cn1c(SCn2nnc3ccccc3c2=O)nc2ccccc2c1=O	16	10	/	/	/	/
N#C/C(=C\c1ccc(Cl)cc1)c1nc(-c2ccco2)cs1	33	3	/	1	24	2
Nc1nc(CSc2ccccn2)nc(Nc2ccccc2)n1	43	27	52*	43*	152*	-1

Assay outcomes deposited in PubChem by several laboratories.
